Drawing on PubChem BioAssay (Tox21), this text covers Potency and cytotoxicity increase for 40 compounds.

Where “and” joins values, the source holds several entries; their conditions need not be identical. Identical values can stand only once. Inconclusive results are not listed. A call without a number means that no potency is given here. Calls of active or inactive are those of the source. Calls come from the whole dose curve; as a rule, active = well fitted activation curve with a large enough effect in the repeat runs; inconclusive = weak or mixed curves; inactive = flat fitted curve, though single readings scatter.
Potency is the fitted concentration of half-maximal effect.

This test in a line: A CellTox Green Cytotoxicity Assay to monitor cytotoxicity in HepG2 cells - 16 hour (AID 1224876). Note: nearly all actives have a fitted effect of over 45% in size. The settings on record: CellTox Green fluorescence; series mostly up to 76.8 µM. The text has this: National Center for Advancing Translational Sciences [NCATS]
NIH Chemical Genomics Center [NCGC]
U.S. Environmental Protection Agency [EPA]
National Institutes of Environmental Health Sciences [NIEHS]
National Toxicology Program [NTP]
Cell-based models are critical for drug discovery. Determining the natural cytotoxic effects resulting from test compounds is an essential research activity. A CellTox Green Cytotoxicity Assay to monitor cytotoxicity in real time of continues cell culture during 40 hours of the compound treatment was used to screen Tox21 10K library compounds in HepG2 cells. CellTox Green Cytotoxicity Assay is a nonlytic, homogeneous, biofluorescent method to measure cytotoxicity in cell culture after experimental manipulation. The assay system uses a proprietary asymmetric cyanine dye that is excluded from viable cells but preferentially stains the dead cell's DNA. […] Viable cells produce no appreciable increases in fluorescence. Therefore, the fluorescence signal produced by the binding interaction with dead cell DNA is proportional to cytotoxicity.
The mixture of HepG2 cell suspension and reagents were dispensed at 600cells/6 ul/well in 1536-well tissue culture treated black solid bottom plates using a Multidrop dispenser. After the assay plates were incubated at a 37 C/5% CO2 incubator for 5 hours, 23 nL of compounds dissolved in DMSO, positive and negative controls was transferred to the assay plate by a pintool work station. The plates were incubated at 37 C for 40 hours. The fluorescence intensity were measured at 0h, 8h, 16h, 24h, 32h and 40h time points using ViewLux plate reader during compound treatment.
Consider `CS(C)(=O)=O`, for which the Potency result is “inactive”. The same measure, in the same setting: the result for `CNCC[C@H](Oc1cccc2ccccc12)c1cccs1` reads 23.9 µM (active). Still for that read-out and setting: the result for `C=C(c1ccc(C(=O)O)cc1)c1cc2c(cc1C)C(C)(C)CCC2(C)C` reads 24.5 µM (active); that for `CCCCCCCCCCCCCCCC`, “inactive”. The same measure, in the same setting: with `c1cc[nH]c1` the entry was “inactive”.

Consider `S=P(N1CC1)(N1CC1)N1CC1`, for which the Potency entry was “inactive”. Consider `CCC(=O)OCCc1ccccc1`, for which the Potency result was “inactive”. Still for that read-out and setting: with `CCOC(=O)CN` the entry was “inactive”; with `CC1CCCCC1`, “inactive”. Same read-out and setting: the result for `CCN=c1cc2oc3cc(NCC)c(C)cc3c(-c3ccccc3C(=O)OCC)c-2cc1C` reads 10.9 µM (active) and 6.17 µM (active); that for `CC(=O)OC1CCCCC1`, “inactive”; that for `CCCCCCOc1cc(C)c(O)c(C)c1C`, 24.8 µM (active). The same measure, in the same setting: the result for `C=CC(=O)OCC(O)COc1ccccc1` (stereo not given) reads “inactive”; that for `OCCN1CN(CCO)CN(CCO)C1`, “inactive”. With `CCN(CC)c1ccc(N)cc1`, the Potency result was “inactive”. On the same count and under the same terms, with `CCCC(=O)OCC(COC(=O)CCC)OC(=O)CCC` the entry was “inactive”. Same read-out and setting: with `CC(C)c1ccc(O)c(C(C)C)c1` the figure was 43.6 µM (active); with `O=C1NCCN1CCN1CCC(c2cn(-c3ccc(F)cc3)c3ccc(Cl)cc23)CC1`, 26.8 µM (active). As for `COc1cc(C(C)C)c2c(c1)S(=O)(=O)N(COc1cc(=O)n3cccc(OCCN4CCCCC4)c3n1)C2=O`, the cytotoxicity increase was 19.8% [at 15.8 µM] (inactive).

As to `CCCCCCCCC(C)=O`, the Potency result was “inactive”.

As to `c1ccc2c(c1)CCC2`, the Potency result is “inactive”. The same measure, in the same setting: the result for `CC(C)(C)c1cc(CCC(=O)NCCCCCCNC(=O)CCc2cc(C(C)(C)C)c(O)c(C(C)(C)C)c2)cc(C(C)(C)C)c1O` reads “inactive”; that for `C/C=C/CO`, “inactive”; that for `CCCCN(CCCC)CCC(O)c1cc2c(Cl)cc(Cl)cc2c2cc(C(F)(F)F)ccc12` (stereo not given), “inactive”. The same measure, in the same setting: with `CCOCOCC` the entry was “inactive”; with `Cc1cccc(N(C)C)c1`, “inactive”. Still for that read-out and setting: the result for `CC(C)(C)CC(C)(C)c1ccccc1O` reads 24.7 µM (active); that for `OCCCc1cccnc1`, “inactive”; that for `C/C=C/c1ccc(OC)c(OC)c1`, “inactive”. As to `CC1(C)COCN1`, the Potency result was “inactive”. Same read-out and setting: with `OCCCCl` the entry was “inactive”; with `CCO[Si](C)(C)OCC`, “inactive”; with `O=S(=O)(O)CCCN1CCOCC1`, “inactive”. The same measure, in the same setting: with `Clc1cc(Cl)c(-c2c(Cl)c(Cl)cc(Cl)c2Cl)cc1Cl` the entry was “inactive”; with `C/C=C/C(=O)C1=C(C)CCCC1(C)C`, “inactive”.

For `CCCCCCCC/C=C/CCCOC(C)=O`, the Potency entry was “inactive”.

For the compound `C=CC(=O)OCCC#N`, the Potency result was “inactive”. On the same count and under the same terms, with `C=CC(=C)CCC=C(C)C` the entry was “inactive”; with `C[C@]12CC[C@H]3C(=CCc4cc(O)ccc43)[C@@H]1CCC2=O`, “inactive”. Same read-out and setting: with `C[Si](C)O[Si](C)C` the entry was “inactive”.
